In the library only some 0.99% were active in any assay of this set; here they are far more common.
AmpC inh no detg – qHTS Inhibitors of AmpC Beta-Lactamase (assay without detergent). actives 0.52% (n = 330,000). P00811. AmpC nitrocefin hydrolysis, absorbance 480 nm, 0.0001% Triton. Potency, µM (series often up to 57.1 µM), for inactives: top-dose activity change, negative = inhibition, usual class: inhibitors. AID 485341, 2010; active = well fitted curve in the direction sought with a large enough effect; inconclusive = small, poorly fitted or top-dose-only effect, or another doubt; inactive = no such curve, though single readings can be large; an effect the other way counts as inactive or inconclusive;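 also: potency is read from the fitted curve at half-maximal effect; plate controls were no compound for no effect and no enzyme for full effect; nearly all actives have a fitted effect of over 20% in size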
Target sequence (P00811 whole entry, looked up): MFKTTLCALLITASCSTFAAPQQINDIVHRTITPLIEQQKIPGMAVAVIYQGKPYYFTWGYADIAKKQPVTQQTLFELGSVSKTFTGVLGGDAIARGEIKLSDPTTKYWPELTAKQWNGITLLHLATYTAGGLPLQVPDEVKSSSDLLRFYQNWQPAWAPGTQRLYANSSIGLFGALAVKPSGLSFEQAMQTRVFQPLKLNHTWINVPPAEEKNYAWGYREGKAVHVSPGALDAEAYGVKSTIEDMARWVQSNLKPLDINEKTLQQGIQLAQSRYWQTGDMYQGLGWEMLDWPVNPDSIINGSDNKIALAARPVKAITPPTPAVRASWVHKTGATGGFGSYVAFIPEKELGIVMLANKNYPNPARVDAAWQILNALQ
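20 mM phosphate pH 7.0 + 0.01% (detergent screen) or 0.0001% Triton X-100; 5.3 nM AmpC reagent; cpd preinc 15 min RT; nitrocefin (800 uM stock) to start; A480 q20 s × 4 min; Activity was normalised to no-enzyme and no-compound control wells.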
AmpC inh detg – qHTS Inhibitors of AmpC Beta-Lactamase (assay with detergent) | AmpC hydrolysis of nitrocefin, absorbance 480 nm, 0.01% Triton | AID 485294, 2010 | Potency, µM (doses to about 114 µM), inactives show at the highest dose activity change, negative = inhibition, most hits filed as inhibitors | actives 0.041% (n = 370,000) | P00811; active = well fitted curve in the direction sought with a large enough effect; inconclusive = small, poorly fitted or top-dose-only effect, or another doubt; inactive = no such curve, though single readings can be large; an effect the other way counts as inactive or inconclusive;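 also: potency is read from the fitted curve at half-maximal effect; 0% = no-compound wells and -100% = no-enzyme wells; nearly all actives have a fitted effect of over 25% in size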
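AmpC (5.3 nM in the dispensed reagent) in 20 mM phosphate pH 7.0 with 0.01% (detergent screen) or 0.0001% Triton X-100 was preincubated with compounds for 15 min at room temperature. Nitrocefin was then added from an 800 uM solution, and hydrolysis was followed at 480 nm.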
SARS PLP yeast – qHTS of Yeast-based Assay for SARS-CoV PLP. S. cerevisiae expressing SARS-CoV PLpro, growth rescue. Potency, µM (series often up to 32.9 µM), inactives show top-dose activity, positive = growth rescue, usual class: activators. actives 0.19% (n = 330,000). AID 485353, 2010; also: potency is read from the fitted curve at half-maximal effect; 0% is about no effect; nearly all actives have a fitted effect of over 55% in size
NS1 inh – qHTS Assay for Inhibitors of Influenza NS1 Protein Function; Potency, µM (top dose mostly 46.1 µM), without a hit: top-dose activity, positive = more growth; actives 0.4% (n = 270,000); AID 2326, 2010; also: potency is read from the fitted curve at half-maximal effect; actives are rising curves; nearly all actives have a fitted effect of over 50% in size
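Compounds were scored for reversing the slow growth caused by influenza A NS1 in S. cerevisiae, measured by optical density at 600 nm. Assay medium contained 2% galactose at pH 6.0; NS1-free yeast of the same strain were the positive control.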
AMA1-RON2 inh – qHTS for Inhibitors of AMA1-RON; Towards Development of Antimalarial Drug Lead: Primary Screen. Potency, µM (doses to about 58.2 µM), inactives show at the top dose activity change, negative = inhibition, usual class: inhibitors. AID 720542, 2013. Plasmodium falciparum AMA1 (3D7) - RON2 peptide interaction. actives 0.2% (n = 360,000). AlphaScreen AMA1-biotinylated RON2 peptide binding; active = well fitted curve in the direction sought with a large enough effect; inconclusive = small, poorly fitted or top-dose-only effect, or another doubt; inactive = no such curve, though single readings can be large; an effect the other way counts as inactive or inconclusive;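 also: potency is read from the fitted curve at half-maximal effect; 0% = vehicle wells and -100% = peptide control; nearly all actives have a fitted effect of over 45% in size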
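AMA1 (3D7) with his tag at 25 nM final met compounds first, then biotinylated RON2 peptide at 25 nM; detection used donor plus acceptor beads, 10 µg/mL apiece, read by AlphaScreen after 30 min at room temperature.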
NS1 inh valid – Assay for Inhibitors of Influenza NS1 Protein Function: Hit Validation; shares compounds with NS1 inh; influenza NS1 function cell assay, 15-point titration; activity change, negative = inhibition, % at 32.9 µM; 1,400 tested, under 10 active; AID 492980, 2010; also: 0% is about no effect
Flu PR8 replic – Assay for Inhibitors of Influenza NS1 Protein Function: Influenza virus replication assay in MDCK cells infected with virus A/PR/8/34 | shares compounds with NS1 inh | MDCK infected influenza A/PR/8/34, virus titer TCID50; stronger effect = lower value | virus titer (log TCID50), log10 TCID50 at 5 µM | actives 30% (n = 95) | AID 504647, 2011; call rule not given here
Numbers without * were called inactive; ? = inconclusive; · = no result shown. Unless noted, calls follow the shape of the full dose curve.

SMILES	AmpC inh no detg	AmpC inh detg	SARS PLP yeast	NS1 inh	AMA1-RON2 inh	NS1 inh valid	others
CCOc1cc(CNCCc2ccc(S(N)(=O)=O)cc2)ccc1OCC(=O)NC(C)(C)C	·	-1.2%	·	5.0%	3.1%	·
COc1ccc(CCNC(=O)CSc2nc(N)c(C#N)c(-c3cccs3)c2C#N)cc1OC	39.9%	-15.9%	-2.3%	4.47µM*	-7.3%	9.0
CCOC(=O)C1CCN(C(=O)CSc2ccccc2)CC1	-3.1%	3.4%	1.0%	11.2µM*	6.6%	17.1
COc1ccc(-c2nc(C)ncc2N=Nc2ccccc2)cc1	61.3%	-9.1%	1.9%	6.6%	?	·
COc1ccc(/C=N/NC(N)=S)cc1OC(=O)c1cccc2ccccc12	-37.9%	-0.1%	?	2.24µM*	5.8%	?
O=C(NCCc1ccccc1)c1ccc(Cn2c(SCc3ccccc3F)nc3cccnc32)cc1	·	-7.0%	·	·	·	·
COC(=O)c1ccc2c(c1)C(=O)/C(=C/c1ccc(C)cc1)O2	-32.1%	-15.2%	?	10µM*	-27.3%	9.2
COc1cccc(NC(=O)C(Sc2nnc(-c3ccncc3)n2-c2ccc(Cl)cc2)c2ccccc2)c1 (stereo not given)	144.0%	-2.2%	5.1%	14.1µM*	12.7%	2.0
CC(C)C[C@@H]1NC(=O)[C@H](Cc2ccc(O)cc2)NC(=O)[C@H](CCC(N)=O)NC(=O)c2cc([N+](=O)[O-])cc(I)c2NCC[C@@H](C(N)=O)NC1=O	17.5%	?	-15.2%	-25.0%	·	·
COC(=O)CCCNC(=O)CN1CC(c2ccccc2)CC1=O (stereo not given)	-9.7%	?	1.6%	?	11.6%	5.4
Cc1ccc(C(O)Cn2cc([N+](=O)[O-])nc2C)cc1 (stereo not given)	-2.3%	0.0%	-0.3%	?	-0.2%	7.7
CN(C)c1ccc(CNC(=O)c2ccc3nc(CCc4ccccc4)oc3c2)cc1	·	1.0%	·	·	·	·
COc1ccc(C(=O)Oc2cc(/C=N/NC(N)=S)ccc2OC)cc1	-54.4%	?	?	8.91µM*	2.4%	-38.7
C=CCNC(=O)/C(=C\C=C\c1ccccc1)NC(=O)c1ccc(OCCCC)cc1	35.2%	0.4%	-13.1%	11.2µM*	-7.6%	?
CCOc1ccc(N2C(=O)CC(Sc3nc(C)cc(C)c3C#N)C2=O)cc1 (stereo not given)	10.9%	-1.5%	2.1%	12.6µM*	0.1%	15.9
COc1ccc(NC(=O)C2CCN(S(=O)(=O)c3ccc4c(c3)CCCC(=O)N4)CC2)cc1Cl	·	14.9%	·	·	·	·
CCc1cc(=O)[nH]c(SCc2nc(-c3ccc(C(F)(F)F)cc3)no2)n1	·	10.0%	·	·	·	·
COc1ccc(CN2C(=O)CC(=O)NC2=O)cc1	-23.8%	?	-0.2%	3.55µM*	1.8%	26.1
COC(=O)c1ccccc1NC(=S)N(Cc1ccc2c(c1)OCO2)Cc1cc2cc(C)ccc2[nH]c1=O	-29.4%	-11.2%	5.6%	11.2µM*	-7.4%	?
COc1cccc(CNC(=O)CSc2n[nH]c(-c3ccccc3Cl)n2)c1	·	20.2%	·	·	·	·
Cc1c(Cl)cccc1NC(=O)CSc1nncn1-c1ccccn1	-22.9%	-0.6%	0.0%	?	3.7%	-0.2	Flu PR8 replic=8.5
CCOc1ccccc1NC(=O)C(OC(=O)c1ccccc1)c1ccccc1 (stereo not given)	-19.8%	0.2%	1.8%	-15.7%	-1.9%	·
Cc1ccc(-c2csc3ncn(CC(=O)N4CCOCC4)c(=O)c23)cc1	24.7%	?	1.8%	-8.3%	-10.8%	·
COc1ccc(CCNC(=O)Cn2cc(S(=O)(=O)Cc3cccc(Cl)c3)c3ccccc32)cc1OC	·	12.6%	·	·	·	·
